# Experimental data taken from PubChem BioAssay (NCI).
# The panel holds about 83,000 compounds, 20% with a hit somewhere; the sample as a whole holds those more often.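 For each line, cells grew in 96-well plates with the test compound present at a single concentration for 48 hours.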 Values without a mark were called inactive. Active and inactive are the calls of the source. Rule for the calls: active = growth percent below 10; inactive = the rest.
# Assays:
# Assay in all cases: NCI-60 one-dose screen, 48 h (100 = growth as untreated, 0 = no growth, -100 = all killed)
# Conditions in all cases: 10 µM unless noted
# [1] = system: NCI-H23 lung
# [2] = system: NCI-H226 lung
# [3] = system: NCI-H322M lung
# [4] = system: HOP-62 NSCLC
# [5] = system: NCI-H460 lung
# [6] = system: HOP-92 NSCLC
# [7] = system: NCI-H522 lung
# [8] = system: A549/ATCC NSCLC
# [9] = system: 786-0 renal
# [10] = system: COLO 205 colon
# [11] = system: DU-145 prostate
# [12] = system: K-562 leukemia
# [13] = system: MALME-3M melanoma
# [14] = system: MDA-MB-231 breast
# [15] = system: RXF 393 renal
# [16] = system: SF-268 CNS
# [17] = system: SF-295 CNS
# [18] = system: SF-539 CNS
# [19] = system: UACC-257 melanoma
# [20] = system: M14 melanoma
Compound,growth [1],growth [2],growth [3],growth [4],growth [5],growth [6],growth [7],growth [8],growth [9],growth [10],growth [11],growth [12],growth [13],growth [14],growth [15],growth [16],growth [17],growth [18],growth [19],growth [20]
S=C=NP1(N=C=S)=NP(N=C=S)(N=C=S)=NP(N=C=S)(N=C=S)=NP(N=C=S)(N=C=S)=N1 (stereo not drawn),97.7%,94%,80.9%,85.4%,111%,93.2%,72.2%,79.2%,89.4%,118%,113%,86.4%,91.4%,105%,109%,103%,97.8%,94.7%,94.8%,93.4%
O=C(Nc1ccc(-n2cc(-c3ccncc3)c(-c3ccc(O)c(Cl)c3)n2)cc1)c1ccc(Cl)c(Cl)c1,43.7%,74.6%,71.5%,27.5%,22.3%,14.9%,26.3%,33.1%,-41.6% (active),64.9%,46.1%,11.7%,46.8%,-33.8% (active),-83.2% (active),54.5%,-16.3% (active),10.6%,69.5%,-35.7% (active)
CCOc1ccc(Cc2nccc3cc(OCC)c(OCC)cc23)cc1OCC,34%,73.3%,66.8%,67.7%,48%,52%,56.4%,64.6%,64.8%,76.2%,77.2%,14.3%,80.2%,53.2%,–,78%,28%,65.9%,69%,70.8%
O=C(O)c1cccc(S(=O)(=O)c2ccccc2)c1,96.8%,96.8%,98.6%,103%,100%,82.8%,93.5%,102%,108%,104%,107%,107%,87.7%,123%,101%,103%,95%,98.5%,105%,95.9%
COc1ccc(Cn2cc3c(c2-c2cc(OC)c(OC)c(OC)c2)CCc2c(CO)noc2-3)cc1,38.3%,47.7%,39.7%,35.2%,4.62% (active),57%,9.75% (active),32.5%,45%,-23.6% (active),19.4%,7.1% (active),94.8%,18%,2.44% (active),43%,14.8%,3.55% (active),64.6%,7.98% (active)
CC(C)NCC(O)COc1ccc(CC(N)=O)cc1 (stereo not drawn),105%,102%,100%,102%,109%,85.6%,94.9%,106%,97.2%,114%,109%,96.6%,98.4%,103%,111%,112%,95.8%,109%,104%,98.3%
O=C(NOC1OC(CO)C(O)C(O)C1O)Nc1ccccc1 (stereo not drawn),104%,90.5%,101%,93.2%,103%,91.1%,84.9%,106%,107%,95.8%,108%,69%,94.8%,99.2%,–,85.7%,98.5%,103%,107%,108%
c1ccc(OCC[P+](c2ccccc2)(c2ccccc2)c2ccccc2)cc1,7.98% (active),38.5%,59.4%,26.8%,17.1%,-5.38% (active),-9.67% (active),30.9%,53.2%,2.02% (active),36.4%,17.5%,15.5%,43.6%,51%,20.9%,21.2%,32%,-4.91% (active),32.6%
CC(C)(C)NC(C1=CC(C)(C)c2ccccc2C1=O)c1ccccc1 (stereo not drawn),9.47% (active),-68.6% (active),-1.08% (active),-13.8% (active),-49.2% (active),-50.8% (active),-81.5% (active),-9.21% (active),-94% (active),-91.5% (active),-26.2% (active),-34.8% (active),-43% (active),-1.43% (active),–,-11.3% (active),37.8%,-40.7% (active),-59.3% (active),-41.5% (active)
COC(=O)c1oc2c(C(C)=O)c(OCCCN(C)C)ccc2c1C,97.3%,96.1%,82.2%,123%,118%,28.1%,86.4%,110%,96%,109%,150%,73.3%,72.3%,95%,96.1%,207%,109%,124%,106%,123%
CCC(C)Nc1ccc(N)cc1 (stereo not drawn),5.04% (active),42.5%,53.3%,11.6%,9.41% (active),-24.5% (active),-25.2% (active),11.8%,-35.8% (active),-57.2% (active),32.1%,3.79% (active),-15.6% (active),4.8% (active),–,47%,11.4%,47.5%,-43.1% (active),31.9%
COc1ccc(-c2nn(-c3ccc(NC(=O)c4cc(C(F)(F)F)cc(C(F)(F)F)c4)cc3)cc2-c2ccncc2)cc1Cl,72.1%,91.1%,87.4%,67%,57.7%,48.7%,71.2%,59.5%,44.1%,85.6%,76.7%,29%,95.1%,49.3%,-6.8% (active),68.7%,33.1%,67.7%,78.8%,40.1%
COc1cc(NC(C)CCCN2C(=O)c3ccccc3C2=O)c2nccc(C)c2c1OC (stereo not drawn),90.1%,94.1%,102%,103%,108%,60.1%,75.2%,93.9%,94.2%,131%,124%,60.9%,81.2%,84.7%,106%,104%,119%,119%,106%,135%
C=C1C(=O)O[C@H]2[C@H]1CC/C(CNC(=O)/C1=C/CC[C@@]3(C)O[C@H]3[C@H]3OC(=O)C(=C)[C@@H]3CC1)=C\CC[C@@]1(C)O[C@@H]21,99.6%,92.4%,96%,93.8%,104%,84.5%,-28.3% (active),91%,93.1%,71.8%,105%,–,104%,102%,99.3%,98.5%,97.6%,95.6%,79.9%,95.2%
Nc1nc2ccc(CNc3ccc(C(=O)NC(CC(=O)O)C(=O)O)cc3)cc2c(=O)[nH]1 (stereo not drawn),31.7%,57.4%,55.7%,26.5%,24.4%,64.1%,-0.0288% (active),11%,7.57% (active),85.4%,44.9%,12.2%,71.7%,120%,–,40.1%,29.8%,38.4%,42.3%,32.8%
COc1ccc(-c2c(NC(=O)Nc3ccc(Cl)c(C(F)(F)F)c3)cnn2-c2ccc(S(N)(=O)=O)cc2)cc1,42.6%,75.8%,51%,53.5%,9.7% (active),0.848% (active),43.7%,39.2%,31.6%,34.7%,53.5%,11.7%,34.2%,52.7%,–,37.5%,38.6%,35.2%,34.9%,14.7%
